Consider three compounds from PubChem BioAssay.

Each structure is given as a SMILES string. Several values for one entry are separate records, joined by “and”; a condition that tells them apart may be missing. Equal values may be shown once. Activity calls are given as the source filed them. Unless noted, the rule behind the calls is not given here.

Experiment [1] can be described thus: signal quenchers or enhancers, Cy5 substrate/SSB – biochemical, NIH Clinical Collection, E. coli SSB, artefact control for HCV NS3 helicase inhibitor project (AID 743268). The following applies: Cy5-oligo bound E. coli SSB, fluorescence interference.
Experiment [2] concerns Hepatitis C virus NS3 helicase. Briefly: blockers of NS3h binding to DNA – biochemical, fluorescence polarization, NIH Clinical Collection, primary screen (AID 743270). The following applies: NS3 helicase binding to Cy5-dT15 DNA, stronger effect = higher value, concentration not given here. A general note: Polarisation of emitted light reports the rotation of a fluorescent probe.
The target in experiment [3] is Single-stranded DNA-binding protein (Escherichia coli (strain K12)) (UniProt P0AGE0). Briefly: SSB-ssDNA binding inhibitors – biochemical, fluorescence polarization, NIH Clinical Collection, counter-screen for HCV NS3 helicase inhibitor project (AID 743271; in the data active = inhibition above about 28%). The following applies: E. coli SSB-DNA binding, stronger effect = higher value, concentration not given here.
Experiment [4] is described as follows: compounds distorting NS3 helicase fluorescence signal – biochemical, NIH Clinical Collection, artefact control for HCV NS3 helicase inhibitor project (AID 743272).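 Note: HCV NS3 helicase with a Cy5 labelled single stranded DNA probe.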 The following applies: fluorescence interference counterscreen, HCV NS3 helicase assay; stronger effect = lower value. (In general: A counterscreen serves to expose hits that act by an unwanted route or on another target.)

Experiment [5] in a line: Wnt pathway potentiators raising nuclear beta-catenin – imaging, WNT3A-conditioned medium, mouse C2C12, NPC library, primary screen (AID 1117326; in the data active = nuclear beta-catenin stimulation mostly above about 4.2%, no sharp cut-off; inactive = mostly below about 10%). The following applies: stronger effect = higher value.
Experiment [6] is described as follows: stimulators of insulin release from INS-1E, primary screen, cell-based, 5 mM glucose, NPC library (AID 1117329;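 active = compound raises insulin release from rat beta cells at 5 mM glucose, no numeric limit stated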). The following applies: rat INS-1E insulin secretion, at 10 µM, stronger effect = higher value.
The nature of experiment [7]: growth inhibition of GSK3B-pretreated HCT116 cells – cell-based, CellTiter-Glo, 0.2 to 20 µM (AID 1117336;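 active = compounds lowering colon cancer cell viability after pretreatment blocking the GSK3B kinase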). The following applies: HCT116 viability after GSK3B inhibitor, at 20 µM, stronger effect = higher value. (In general: In ATP-based viability assays light output follows the ATP content of the culture.)
Experiment [8] in a line: inhibition of endothelial tube formation, primary screen, imaging, VEGF stimulated, CD31 staining, tube area, NPC library (AID 1117340;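 active = compound that reduces growth-factor-driven endothelial tube area in a mixed cell culture, no cutoff stated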). The following applies: VEGF-stimulated ADSC/ECFC co-culture, at 10 µM, stronger effect = higher value.
Experiment [9] can be described thus: GLP1 release stimulators, primary, NCI-H716, NPC library (AID 1117341;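 active = compound raises GLP1 secretion from the human gut endocrine cells, with no numeric limit stated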). The following applies: NCI-H716 cells, at 10 µM, stronger effect = higher value.
Experiment [10] is described as follows: HCT116 colon cancer cell growth inhibition, primary screen, CellTiter-Glo luminescence, NPC library (AID 1117342;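 active = compounds that lower survival of HCT116 colon cancer cells in the luminescence readout, no numeric limit stated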). The following applies: at 20 µM (top of the series).
The nature of experiment [11]: reduced SW480 viability measured with CellTiter-Glo, NPC library, primary (AID 1117343;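 active = compounds that lower viability of the colon cancer cells in the luminescence readout, with no numeric limit stated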). The following applies: CellTiter-Glo luminescence; at 20 µM (top of the series).
A short description of experiment [12]: NPC library primary testing for decreased DLD-1 cell viability via CellTiter-Glo (AID 1117346;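 active = compounds that lower survival of DLD-1 colon cancer cells in the luminescence readout, no cutoff given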). The following applies: DLD-1 viability, CellTiter-Glo luminescence; at 20 µM (top of the series).
The target of experiment [13] is 6-phosphogluconate dehydrogenase, decarboxylating (Homo sapiens) (UniProt P52209). Briefly: inhibition of human phosphogluconate dehydrogenase – biochemical, recombinant enzyme, NADPH absorbance, primary screen (AID 1159550;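 active = at least 20% inhibition of 6-phosphogluconate dehydrogenase activity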). The following applies: recombinant 6PGD, NADPH absorbance 341 nm; at 10 µM; stronger effect = higher value.
Experiment [14] can be described thus: EMT-state selective cytotoxicity in co-culture – imaging, PC-3E GFP, TEM4-18 mCherry, primary screen (AID 1345086;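 active = compounds killing one labelled cell type while sparing the other, by normalised counts and ratio limits, not self-fluorescent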;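 for all read-outs here: cells exposed to compound for 72 h before imaging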;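 for red/green cell ratio (normalised): normalised mesenchymal count divided by normalised epithelial count so high means epithelial killing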). The following applies: PC-3E GFP / TEM4-18 mCherry co-culture, imaging cell counts, at 1 µM; for red/green cell ratio (normalised): actives lie on both sides, counts scaled to control wells, 1 = unselective.
A short description of experiment [15]: MELAS cybrid and Rieske KO viability enhancers – cell-based, MELAS cybrids, Rieske KO mouse fibroblasts, CellTiter-Glo, primary screen (AID 1508586;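 active = mean z-score across replicates of 1.96 or higher in either the MELAS or the Rieske mutant cell line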;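 note: z relative to plate mean and SD of compound and empty wells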). The following applies: low glucose.
For experiment [16], the target named is NAD(+) hydrolase SARM1 (Homo sapiens) (UniProt Q6SZW1). The experiment is described as follows: blocking NAD cleavage by SARM1 SAM-TIR – cell lysate, NAD-Glo luminescence (AID 1508614;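 active = compound whose remaining NAD level is above about 45 nM, limit read from the data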;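 note: higher remaining NAD means stronger inhibition of SARM1 NADase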). The following applies: SAM-TIR HEK293T lysate NADase, at 1 µM, stronger effect = higher value.
In experiment [17] the target is Mitogen-activated protein kinase 7 (Homo sapiens) (UniProt Q13164). Briefly: Gal4-ERK5 driven luciferase induction – cell-based, HTS, primary screen (AID 1508626;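 active = luciferase signal above three times the same-plate solvent-only control wells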;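 note: luciferase driven by Gal4-ERK5 fusion binding five Gal4 sites before minimal TATA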). The following applies: HeLa Gal4-ERK5 transactivation, 18 h, at 5 µM, stronger effect = higher value.
For the next experiment, the system named is F380Y. The experiment is described as follows: BK channel mutant inhibitors and activators – cell-based, U2OS BacMam, thallium flux, beta subunits, selectivity assay, profiling panel (AID 1259406;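 active = thallium flux through the channel raised or lowered by more than 3 SD from vehicle-only wells, actives on both sides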;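 note: initial slope of Thallos dye fluorescence rise after thallium is added; log ratio against the mean of 0.3% DMSO vehicle wells on the same plate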). The following applies: U2OS BacMam BK variants, at 30 µM.
[18] abbreviates: measured here: epithelial PC-3E GFP cell survival.
The mark [19] stands for this setting: measured here: mesenchymal TEM4-18 mCherry cell survival.
[20] abbreviates: MELAS cybrid survival, CellTiter-Glo 48 h, stronger effect = higher value.
Setting [21] is: Rieske KO mouse fibroblast survival, CellTiter-Glo 72 h.

Sequence of 6-phosphogluconate dehydrogenase, decarboxylating (Homo sapiens) (P52209 whole entry, looked up): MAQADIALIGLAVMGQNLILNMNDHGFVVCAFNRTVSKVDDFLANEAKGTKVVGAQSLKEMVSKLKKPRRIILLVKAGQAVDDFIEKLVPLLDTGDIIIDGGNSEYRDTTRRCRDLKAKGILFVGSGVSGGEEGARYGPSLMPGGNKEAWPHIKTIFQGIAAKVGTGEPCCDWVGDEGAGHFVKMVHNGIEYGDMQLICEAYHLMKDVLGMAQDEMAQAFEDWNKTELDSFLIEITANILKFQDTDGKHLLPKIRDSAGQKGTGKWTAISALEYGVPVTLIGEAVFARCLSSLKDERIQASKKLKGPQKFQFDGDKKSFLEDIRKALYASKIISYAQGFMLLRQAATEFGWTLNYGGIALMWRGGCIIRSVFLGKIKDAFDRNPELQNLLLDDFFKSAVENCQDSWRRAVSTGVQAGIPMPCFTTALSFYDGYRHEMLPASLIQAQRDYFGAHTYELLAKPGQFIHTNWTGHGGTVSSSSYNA
Sequence of NAD(+) hydrolase SARM1 (Homo sapiens) (Q6SZW1 whole entry, looked up, the tested form may be a part): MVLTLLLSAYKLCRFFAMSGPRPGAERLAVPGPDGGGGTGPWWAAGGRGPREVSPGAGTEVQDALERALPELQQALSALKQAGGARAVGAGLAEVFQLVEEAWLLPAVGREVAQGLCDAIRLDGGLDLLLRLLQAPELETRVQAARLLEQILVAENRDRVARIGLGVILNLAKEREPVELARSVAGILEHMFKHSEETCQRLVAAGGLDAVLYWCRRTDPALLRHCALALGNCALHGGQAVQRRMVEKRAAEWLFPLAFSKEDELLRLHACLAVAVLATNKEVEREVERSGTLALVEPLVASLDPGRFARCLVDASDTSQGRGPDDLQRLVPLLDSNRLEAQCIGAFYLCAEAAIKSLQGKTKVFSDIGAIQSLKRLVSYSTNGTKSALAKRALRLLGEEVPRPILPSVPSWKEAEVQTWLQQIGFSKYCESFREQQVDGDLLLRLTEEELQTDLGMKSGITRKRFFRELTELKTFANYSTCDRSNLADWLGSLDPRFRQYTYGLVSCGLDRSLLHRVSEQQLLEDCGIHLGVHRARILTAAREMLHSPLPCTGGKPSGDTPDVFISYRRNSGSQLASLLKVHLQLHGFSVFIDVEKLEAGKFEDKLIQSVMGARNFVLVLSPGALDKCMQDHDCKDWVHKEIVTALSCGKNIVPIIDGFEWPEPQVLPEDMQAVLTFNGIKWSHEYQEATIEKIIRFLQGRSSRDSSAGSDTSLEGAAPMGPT
Sequence of Mitogen-activated protein kinase 7 (Homo sapiens) (Q13164 whole entry, looked up, the tested form may be a part): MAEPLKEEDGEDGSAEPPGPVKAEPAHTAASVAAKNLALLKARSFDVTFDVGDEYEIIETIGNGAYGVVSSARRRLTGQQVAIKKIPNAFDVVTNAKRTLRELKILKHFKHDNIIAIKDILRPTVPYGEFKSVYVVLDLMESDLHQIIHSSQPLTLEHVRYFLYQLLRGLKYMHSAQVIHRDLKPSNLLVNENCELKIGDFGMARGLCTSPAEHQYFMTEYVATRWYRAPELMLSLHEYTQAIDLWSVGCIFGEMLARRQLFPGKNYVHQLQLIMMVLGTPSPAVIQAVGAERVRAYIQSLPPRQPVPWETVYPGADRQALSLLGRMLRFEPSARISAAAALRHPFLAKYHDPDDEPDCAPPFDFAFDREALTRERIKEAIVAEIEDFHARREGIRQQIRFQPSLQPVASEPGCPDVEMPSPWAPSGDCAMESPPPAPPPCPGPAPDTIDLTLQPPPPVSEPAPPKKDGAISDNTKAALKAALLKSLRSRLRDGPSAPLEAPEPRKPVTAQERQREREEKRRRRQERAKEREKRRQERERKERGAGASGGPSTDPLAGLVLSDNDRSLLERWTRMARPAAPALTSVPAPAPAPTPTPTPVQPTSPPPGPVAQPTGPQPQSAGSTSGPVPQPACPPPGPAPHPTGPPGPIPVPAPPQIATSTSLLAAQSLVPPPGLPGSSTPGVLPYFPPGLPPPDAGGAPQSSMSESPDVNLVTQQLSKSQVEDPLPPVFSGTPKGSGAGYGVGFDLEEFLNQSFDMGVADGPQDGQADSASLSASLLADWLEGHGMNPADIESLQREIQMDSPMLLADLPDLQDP

Broadly, the inhibition is the relative decrease from the control value, in per cent. Regarding `CN(C)CCOC(c1ccccc1)c1ccccc1`, the fluorescence ratio is 1.02 (inactive) in [1] and 0.99 (inactive) in experiment [4]. Also, the inhibition was -1.19% (inactive) in experiment [2], 5.29% (inactive) in [3] and 11.2% (inactive) in experiment [13]. Moreover, the nuclear beta-catenin stimulation was 0.5% (inactive) in experiment [5] (at 10 µM) and -1% in [5] (stimulation, at 2 µM). For the same compound, the insulin secretion stimulation in experiment [6] is 14.4% (inactive). Further, the viability decrease in [7] was -17.4% (inactive). Moreover, the tube area decrease in [8] is 1% (inactive). The GLP1 secretion stimulation in [9] was 4.4% (inactive). In addition, the inhibition of viability in experiment [10] was 36.7% (inactive). Moreover, the results for the viability decrease (inhibition) in [11] and in [12] were 57.8% (active) and 1% (inactive), respectively. Further, in experiment [14], the red/green cell ratio (normalised) is 1.07 (inactive). Further, the normalised cell number is 1.28 in [14] (setting [18]) and 1.37 in experiment [14] (setting [19]). Further, the z-score in experiment [15] (setting [20]) was -0.301 (inactive) and 0.806 (inactive) and -0.802 (inactive); in experiment [15] (setting [21]) it was 0.641 and 0.428 and 1.04. In experiment [16], the remaining NAD is 10 nM (inactive). Besides, the luciferase signal in experiment [17] is 36 AU (inactive). The log fold change Tl+ flux in the experiment with F380Y was 0.0428 (inactive).

Consider `COc1ccc2c(c1)c(CC(=O)O)c(C)n2C(=O)c1ccc(Cl)cc1`, for which the fluorescence ratio in [1] is 1.02 (inactive); in [4] it was 1.01 (inactive). Moreover, the inhibition in experiment [2] is -3.56% (inactive); in experiment [3], -2.41% (inactive); in experiment [13], -5.45% (inactive). Moreover, the nuclear beta-catenin stimulation was 0.6% (inactive) in experiment [5] (at 10 µM) and 1% in [5] (stimulation, at 2 µM). Besides, the insulin secretion stimulation in experiment [6] is -1% (inactive). For the same compound, the viability decrease in [7] is -52.1% (inactive). In experiment [8], the tube area decrease is -10.5% (inactive). In addition, in experiment [9], the GLP1 secretion stimulation is 1.6% (inactive). In experiment [10], the inhibition of viability was 0.43% (inactive). The viability decrease (inhibition) was 10.6% (inactive) in experiment [11] and 3.4% (inactive) in experiment [12]. In addition, in experiment [14], the red/green cell ratio (normalised) is 1.02 (inactive). The values for the normalised cell number in [14] (setting [18]) and in experiment [14] (setting [19]) were 0.91 and 0.93, respectively. The z-score in experiment [15] (setting [20]) was -0.268 (inactive) and 0.659 (inactive) and 0.23 (inactive); in experiment [15] (setting [21]), -0.036 and -0.235 and -0.118. Also, the remaining NAD in experiment [16] was 10 nM (inactive). The luciferase signal in experiment [17] is 36 AU (inactive). Besides, the log fold change Tl+ flux in the experiment on F380Y was 0.0847 (inactive).

`CCCCc1oc2ccccc2c1C(=O)c1cc(I)c(OCCN(CC)CC)c(I)c1`: the fluorescence ratio in [1] is 0.96 (inactive); in experiment [4] it was 0.95 (inactive). Further, the inhibition in [2] was -1.97% (inactive); in [3], 1.97% (inactive); in experiment [13] it was 7.85% (inactive). In addition, the nuclear beta-catenin stimulation in [5] (at 10 µM) is 71.4% (active); in [5] (stimulation, at 2 µM), 0.8%. The insulin secretion stimulation in [6] was 0.6% (inactive). In addition, in experiment [7], the viability decrease was 103% (active). The tube area decrease in experiment [8] is 110% (active). Also, in experiment [9], the GLP1 secretion stimulation is 3.9% (inactive). Besides, the inhibition of viability in experiment [10] was 102% (active). Moreover, the viability decrease (inhibition) in experiment [11] is 129% (active); in experiment [12] it was 105% (active). Moreover, the red/green cell ratio (normalised) in experiment [14] is 1.08 (inactive). Further, the values for the normalised cell number in experiment [14] (setting [18]) and in experiment [14] (setting [19]) were 1.02 and 1.1, respectively. Further, the z-score in experiment [15] (setting [20]) was -0.425 (inactive) and -1.46 (inactive) and 0.238 (inactive); in experiment [15] (setting [21]), 0.341 and -0.317 and -0.0304. In addition, in [16], the remaining NAD is 10 nM (inactive). In [17], the luciferase signal was 44 AU (inactive).
